D1 agonist = agonists of human D1 dopamine receptor; AID 504660; P21728; 1% of 360,000 active; HEK293 T-REx D1 cells, calcium flux, agonist mode; activation, % at 2 µM; in the data active = activation above about 30%
Target sequence (P21728 whole entry, looked up): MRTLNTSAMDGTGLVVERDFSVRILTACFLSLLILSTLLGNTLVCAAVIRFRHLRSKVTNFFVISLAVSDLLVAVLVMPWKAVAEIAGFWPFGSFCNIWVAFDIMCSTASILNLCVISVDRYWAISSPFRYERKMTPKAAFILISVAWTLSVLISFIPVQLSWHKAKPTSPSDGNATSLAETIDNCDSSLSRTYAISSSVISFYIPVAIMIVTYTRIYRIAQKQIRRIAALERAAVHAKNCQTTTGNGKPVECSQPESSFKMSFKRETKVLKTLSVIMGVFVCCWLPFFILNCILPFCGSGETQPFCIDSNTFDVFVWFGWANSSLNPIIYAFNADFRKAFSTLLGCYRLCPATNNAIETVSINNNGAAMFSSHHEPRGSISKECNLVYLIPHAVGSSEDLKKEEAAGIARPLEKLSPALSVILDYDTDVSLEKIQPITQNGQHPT
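Tetracycline-induced HEK293 TREx D1 cells, force-coupled to calcium signalling, were dye-loaded with a no-wash calcium kit. Compound was pin-added after a 10 s baseline. Fluorescence was read kinetically at 1 cycle/s for 180 s, with calcium rises flagged as agonism.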
D3 ag = activates the human D3 dopamine receptor; max activation, %; AID 652048; P35462; 0.58% of 410,000 active; D3R DiscoveRx beta-arrestin cells, luminescence, 90 min; in the data active = max activation above about 30%
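Agonist-mode cell screen: cells plated at 1500/well and incubated overnight at 37 °C, then exposed to library compounds for 90 min at 37 °C. Detection reagent was added for 30–60 min at room temperature, and luminescence was read.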
D3 antag = D3 dopamine receptor (human) antagonism. P35462. D3R cells, DiscoveRx beta-arrestin luminescence, antagonist mode; active compounds read low. max response, negative = inhibition, %. 2.5% of 360,000 active. AID 652054; in the data active = max response below about -50%; inconclusive = no clear call, values can overlap the other calls
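Cells plated overnight at 1500 cells/well, then exposed to library compounds with dopamine controls for 90 minutes at 37 degrees C. DiscoveRx reagent added for 30–60 minutes at room temperature; luminescence read, quantitative HTS format.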
ERG-DNA inh = inhibitors of human ERG Ets domain-DNA interaction; P11308; fluorescence polarization, His-ERG Ets domain / labelled DNA; Potency, µM (series often up to 76.9 µM), usual class: inhibitors; 0.028% of 370,000 active; AID 624246; active = well fitted inhibition curve with a large enough effect in the polarisation, with a control signal flat; inconclusive = small, poorly fitted or top-dose-only effect, or effect the other way, or a change in a side signal; inactive = no such curve, though single readings can be large or run the other way; the % refers to the polarisation;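 note: polarization taken with two DNA probes labelled with fluorescein and Texas red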
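His-tagged ERG Ets domain (1 uM in the protein solution; 300mM KCl, 50mM Tris-HCl, 1mM EDTA, 1mM DTT, pH 7.5) received compound, then a probe mix of 5 nM fluorescein-DNA and 100nM Texas-615-DNA. Fluorescence polarization was read for both dyes.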
D1 antag = antagonists of human D1 dopamine receptor. activity change, negative = inhibition, % at 10 µM. HEK293 TREx D1 cells, calcium flux, dopamine EC80; active compounds read low. 3.2% of 360,000 active; in the data active = activity change below about -30%
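Calcium flux readout: force-coupled, inducible Hek293 Trex D1 line, cells induced overnight at 30 C with tetracycline, dye-loaded 30–90 min at RT. Antagonism scored against EC80 dopamine challenge given 180 s after compound.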
D1 PAM = human D1 dopamine receptor positive modulation; potentiation, % at 10 µM; 0.036% of 360,000 active; P21728; HEK293 TREx D1 cells, calcium flux, dopamine EC20 potentiation; in the data active = potentiation above about 30%
Of the large screens only hits and unclear results are named; the others gave an inactive call; ! = not confirmed by another sample. Only some compounds are listed: those with a hit (about 6.1% of all), similar ones and a draw of the others.

COC(=O)N/N=C1/C/C(=N\NC(=O)OC)c2ccccc21	none
O=C(N/N=C/c1cccs1)c1cc(-c2ccncc2)nc2ccccc12	none
O=C1C(Cl)=C(Nc2ccc(O)cc2)C(=O)c2ccccc21	D3 antag inconclusive, D1 antag -68.5
Clc1ccc(OCCCNCc2ccccc2)c(Br)c1	D1 agonist 93, D3 antag -79
O=C(c1ccc(O)cc1)c1ccc(C(=O)c2ccc(O)cc2)cc1	D1 antag -79.8
C=CCNC(=S)NNC(=O)c1cccn(Cc2ccc(Cl)cc2)c1=O	D3 antag -66.5
COc1ccc(S(=O)(=O)N2CCN(c3ccccn3)CC2)c(OC)c1	none
CN(C)/C=C(\C=O)c1ncc(C(F)(F)F)cc1Cl	none
O=C(Cc1ccccc1)N(c1ccccc1)c1ccccc1	none (no result: D1 agonist, D1 antag, D1 PAM)
CSCC[C@H](NC(=O)[C@H]1CC[C@H](CNC(=O)[C@@H]2CCCN2)CC1)C(=O)O	none
O=C1CC(SC2=NCCS2)C(=O)N1c1ccc(Cl)cc1 (stereo unspecified)	none
O=c1c2ccccc2c(C=NCc2ccccn2)c(O)n1-c1ccccc1	none
CCOC(=O)CSc1nc2ccc(N)cc2s1	none
Cc1cc(/C=N/n2cnnc2)c(O)c([N+](=O)[O-])c1	D3 antag -63
CC(C)(C)c1ccc(C(=O)Nc2ccccc2C(=O)NCCN2CCOCC2)cc1	none
S=C(NCc1ccccc1Cl)Nc1ccccc1Cl	none
C=CCN(CC(=O)NCc1ccc(F)cc1)C(=O)c1csnn1	D1 antag -35
CCCNC(=O)COC(=O)/C(C#N)=C/c1cc(C)n(CCC)c1C	none
CC(C)(C)n1c(O)c2ccc(C(=O)N=NC(=O)c3ccccc3)cc2c1O	D1 antag -31.0
CCOc1ccc(OCCN2CCCCC2)cc1	none (no result: ERG-DNA inh)
Cc1cccc(N(CC(=O)NC(C)(C)C)C(=O)CCC(=O)Nc2ccccn2)c1	none
CCCSc1ncc(Cl)c(C(=O)Nc2ccc(S(=O)(=O)N(C)c3ccccc3)cc2)n1	none (no result: D3 antag)
Cc1ccc(NC(=O)C(=O)NCC(c2cccnc2)N2CCN(C)CC2)cc1F (stereo unspecified)	none (no result: D3 antag)
Cc1cccc(Nc2n[nH]c(C)c2[N+](=O)[O-])c1	D3 antag inconclusive, D1 antag -37
Cn1c(=O)cc(OCCCC(=O)NCCN2CCN(c3ccccc3F)CC2)c2ccccc21	D3 ag 39.4, D3 antag inconclusive (no result: D1 PAM)
CCCOc1ccc(C(=O)N2CCCc3ccccc32)cc1	D1 antag -45.0
CC(=O)c1ccc(NC(=O)C2=CC(c3ccc4c(c3)OCO4)=NS(=O)(=O)N2C)cc1	D1 agonist 33!
COc1ccc(NC(=O)C2CCCN(S(=O)(=O)c3ccc4[nH]c(=O)ccc4c3)C2)cc1OC (stereo unspecified)	none
COc1ccc(-c2cc(C(=O)NCCc3ccccc3)c3c(-c4ccccc4)[nH]nc3n2)cc1	D1 antag -40 (no result: D3 antag)
CCN(CC)c1ccc(NS(=O)(=O)c2cc3[nH]c(=O)c(=O)[nH]c3cc2C)c(C)c1	D1 antag -37.8 (no result: D3 antag)
O=C(NCCN1CCN(c2ccccc2)CC1)C1CCCN(S(=O)(=O)c2cnc[nH]2)C1 (stereo unspecified)	D3 antag -63.3
FC(F)(F)c1cc(Nc2ccccc2)nc(-c2ccccn2)n1	none
Clc1ccc2c(N/N=C/c3cccnc3)ccnc2c1	none
COC(=O)c1cc(COc2ccc3oc(C)c(C(=O)OC)c3c2)c(C)o1	D3 ag 76.0
CCOc1ccc(S(=O)(=O)NCCC(=O)N(C)CC(=O)Nc2ccc(OC)cc2)cc1	D1 antag -43.3
CCNC(=S)Nc1cccc([N+](=O)[O-])c1	none (no result: D3 ag, D3 antag, ERG-DNA inh)
Cc1ccc(SCC(=O)NCc2ccccc2C)cc1	none
COc1ccc(C(=O)NCC(C)NC(=O)c2ccc(OC)c(Br)c2)cc1Br (stereo unspecified)	none (no result: D1 agonist, D1 antag, D1 PAM)
CCOc1ccc(-c2c(C(=O)N/N=C/c3ccc(C)cc3)nnn2-c2nonc2N)cc1	D1 agonist 44
Cc1[nH]c(=O)[nH]c(=O)c1Sc1ccccc1[N+](=O)[O-]	none
COc1ccccc1NC(CC(=O)c1ccccc1)C(=O)OCC(=O)c1ccc(C)c(C)c1 (stereo unspecified)	none
O=S(=O)(Nc1ccccn1)c1ccc(C(F)(F)F)cc1Cl	none
Cc1cc(C)c(OCCOCCN2CCN(C)CC2)c(Cl)c1	D3 antag inconclusive
Cc1ccc(Cl)cc1NC(=O)CN1C=NS(=O)(=O)c2ccccc21	none (no result: D3 antag)
COc1ccc(-c2nc(NC(C)=O)sc2-c2ccccc2)cc1	D1 antag -32.5
CCOC(=O)C1CCCN(Cc2ccc(OCc3ccccc3)c(OC)c2)C1 (stereo unspecified)	none
CCOC(=O)C1(CC2CC2)CCN(Cc2cn[nH]c2-c2cccc(F)c2)CC1	D1 antag -38
O=C(CSc1nccn1-c1ncc(C(F)(F)F)cc1Cl)c1ccc(Cl)cc1	D3 antag -106.8
Cc1ccc(Cn2nnc3c(=O)[nH]c(C4CCCN(C(=O)c5ccco5)C4)nc32)cc1 (stereo unspecified)	none
O=[N+]([O-])c1ccc(-c2cn3nc(-c4ccccc4)c(-c4ccccc4)nc3n2)cc1	none
COc1ccc(C(=O)c2[nH]c(N)c(C(N)=O)c2-c2ccc(OC)c(OC)c2)cc1	none (no result: D1 agonist, ERG-DNA inh, D1 antag, D1 PAM)
Cc1ccc2cc(CCNS(=O)(=O)c3ccc(Cl)cc3)c(=O)[nH]c2c1C	D1 antag -37
O=[N+]([O-])c1cc(CN2CCN(c3ccccc3)CC2)c(O)c2ncccc12	D3 antag -109.1
Cc1ccc(-c2nc(C#N)c(N3CCC(C(N)=O)CC3)o2)cc1	none
O=C(COc1ccc(F)cc1)Nc1c(C(=O)N2CCC(N3CCCCC3)CC2)oc2ccccc12	D1 antag -35
CCCCNC(=O)Cn1cnc2ccc(S(=O)(=O)N3CCC(C)CC3)cc2c1=O	none
COc1ccc(CCNC(=O)c2cc(C(=O)c3cc(C)ccc3O)cn(CCc3ccc(OC)cc3)c2=O)cc1	D3 ag 31
O=c1cc(-c2ccc(O)c(O)c2)oc2cc(O[C@@H]3O[C@H](CO)[C@@H](O)[C@H](O)[C@H]3O)cc(O)c12	none (no result: D1 agonist, D1 antag, D1 PAM)
CCN1CCC(O)(/C=C/c2ccc(C(C)C)cc2)C(C(=O)/C=C/c2ccc(C(C)C)cc2)C1 (stereo unspecified)	D3 antag -66 (no result: D1 agonist, ERG-DNA inh, D1 antag, D1 PAM)
COCCCNC(=S)NCCCNc1nc2cc(C)cc(C)c2cc1C#N	none
CCn1cnnc1SCC(=O)NCC1COc2ccccc2O1 (stereo unspecified)	none
CCOc1ccc(S(=O)(=O)Nc2nc3ccccc3nc2-n2ccc(=NC(=O)c3cccs3)cc2)cc1	D1 agonist 72, D1 antag -33
